Data taken from PubChem BioAssay.
Activity calls are given as the source filed them. Unless noted, no rule for the calls is given here.

Tests used:
[1] = compounds binding Alexa647 anti-His antibody – biochemical, small-molecule microarray, 635 nm fluorescence, artefact control for SMM control protein annotation, primary screen (AID 1128); conditions: higher = more signal;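 also: score merges feature fluorescence with signal-to-noise for each printed compound spot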
[2] = tested on: Human papillomavirus type 1a E7 protein (residues 1-88); experiment: HPV1a E7 small-molecule binders, primary screen, biochemical, small-molecule microarray, residues 1-88, 635 nm (AID 1129); conditions: small-molecule microarray binding, fluorescence 635 nm; higher = more signal
[3] = biological target: Focal adhesion kinase 1 (Homo sapiens) (UniProt Q05397); experiment: PTK2 protein binding on printed compound slides – biochemical, small-molecule microarray, 635/667 nm fluorescence, BSA, DTT, primary screen (AID 1130); conditions: 635 nm fluorescence, higher = more signal;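 also: composite of spot emission at 667 nm and signal to noise over triplicate slides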
Sequence of Focal adhesion kinase 1 (Homo sapiens) (Q05397 whole entry, looked up): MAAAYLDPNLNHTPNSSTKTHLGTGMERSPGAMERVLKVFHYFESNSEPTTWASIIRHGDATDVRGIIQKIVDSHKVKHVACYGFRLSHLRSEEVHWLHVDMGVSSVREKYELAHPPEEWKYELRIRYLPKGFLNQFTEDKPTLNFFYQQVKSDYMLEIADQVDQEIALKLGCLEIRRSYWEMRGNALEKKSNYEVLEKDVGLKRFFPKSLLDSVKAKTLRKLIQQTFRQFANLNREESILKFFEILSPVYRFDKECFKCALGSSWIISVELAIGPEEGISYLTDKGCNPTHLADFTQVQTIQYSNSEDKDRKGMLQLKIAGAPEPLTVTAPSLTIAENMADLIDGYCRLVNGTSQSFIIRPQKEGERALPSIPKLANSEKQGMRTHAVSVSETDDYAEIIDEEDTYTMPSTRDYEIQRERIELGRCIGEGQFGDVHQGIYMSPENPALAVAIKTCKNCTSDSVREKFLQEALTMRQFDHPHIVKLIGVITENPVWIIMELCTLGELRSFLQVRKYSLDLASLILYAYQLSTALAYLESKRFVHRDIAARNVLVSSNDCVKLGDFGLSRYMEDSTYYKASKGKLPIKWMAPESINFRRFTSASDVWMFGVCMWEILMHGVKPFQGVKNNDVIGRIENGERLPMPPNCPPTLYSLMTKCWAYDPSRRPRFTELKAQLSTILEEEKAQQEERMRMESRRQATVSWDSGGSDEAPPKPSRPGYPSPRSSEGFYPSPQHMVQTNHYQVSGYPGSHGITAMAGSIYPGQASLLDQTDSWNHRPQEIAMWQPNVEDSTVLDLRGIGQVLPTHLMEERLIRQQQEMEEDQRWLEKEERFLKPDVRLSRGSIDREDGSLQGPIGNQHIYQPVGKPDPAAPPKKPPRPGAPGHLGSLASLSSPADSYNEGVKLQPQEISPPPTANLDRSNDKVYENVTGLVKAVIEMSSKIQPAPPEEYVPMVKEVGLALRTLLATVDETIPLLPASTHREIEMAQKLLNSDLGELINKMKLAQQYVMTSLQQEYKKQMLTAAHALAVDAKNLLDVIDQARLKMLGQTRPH

[4] = tested on: Fibrinogen (Alexa647-labelled); experiment: Alexa647-fibrinogen binding to printed small molecules – biochemical, small-molecule microarray, 635/667 nm fluorescence, artefact control for SMM control-protein annotation, profiling panel (AID 1131); conditions: fibrinogen-A647 binding fluorescence, higher = more signal;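 also: z-score merges 667 nm fluorescence with per-spot signal-to-noise over triplicate slides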
[5] = biological target: Follistatin (Homo sapiens) (UniProt P19883); experiment: FST protein binding to printed compounds – biochemical, small-molecule microarray, 635/667 nm fluorescence, primary screen (AID 1132); conditions: 635 nm fluorescence, higher = more signal
Sequence of Follistatin (Homo sapiens) (P19883 whole entry, looked up): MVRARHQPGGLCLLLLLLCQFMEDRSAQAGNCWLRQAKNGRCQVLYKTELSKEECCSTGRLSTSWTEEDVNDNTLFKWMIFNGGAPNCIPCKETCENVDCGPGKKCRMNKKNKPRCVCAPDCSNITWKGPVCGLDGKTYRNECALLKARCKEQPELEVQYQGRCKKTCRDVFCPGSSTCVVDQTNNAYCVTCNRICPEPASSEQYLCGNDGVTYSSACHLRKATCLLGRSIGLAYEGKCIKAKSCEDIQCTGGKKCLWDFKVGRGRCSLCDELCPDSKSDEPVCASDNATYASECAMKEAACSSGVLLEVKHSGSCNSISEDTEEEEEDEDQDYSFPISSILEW

[6] = biological target: Fibroblast growth factor 2 (Homo sapiens) (UniProt P09038); experiment: basic fibroblast growth factor binding to printed compounds – biochemical, small-molecule microarray, 635/667 nm fluorescence, primary screen (AID 1133); conditions: FGF2, fluorescence 635/667, higher = more signal
Sequence of Fibroblast growth factor 2 (Homo sapiens) (P09038 whole entry, looked up): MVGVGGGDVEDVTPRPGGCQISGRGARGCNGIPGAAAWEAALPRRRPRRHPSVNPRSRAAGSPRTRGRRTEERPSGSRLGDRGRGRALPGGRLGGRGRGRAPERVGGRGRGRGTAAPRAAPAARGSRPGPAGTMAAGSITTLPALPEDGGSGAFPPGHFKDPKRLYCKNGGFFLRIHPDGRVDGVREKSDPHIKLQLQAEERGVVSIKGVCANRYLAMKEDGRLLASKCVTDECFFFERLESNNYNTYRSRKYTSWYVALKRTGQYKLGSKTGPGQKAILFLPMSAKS

[7] = JC-1 mitochondrial potential readout, lung cancer cells – cell-based, A549, JC-1 fluorescence, basal, 24 h, 100 nL, profiling panel (AID 1138); conditions: higher = more signal;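 also: A549 lung adenocarcinoma cells under basal conditions with no added stimulus; test concentration not given here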
Lefty1 = Lefty1 protein binding to printed compounds – biochemical, small-molecule microarray, 635/667 nm fluorescence, primary screen (AID 1139); conditions: fluorescence 635/667, higher = more signal
[8] = tested on: wheat germ agglutinin (Triticum aestivum), Alexa647-labelled; experiment: Alexa647-WGA lectin binding to printed small molecules – biochemical, small-molecule microarray, 635/667 nm fluorescence, artefact control for SMM control-protein annotation, profiling panel (AID 1140); conditions: WGA-A647 binding, 635 nm fluorescence, higher = more signal;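 also: score merges 667 nm feature emission with signal to noise over triplicate slides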
[9] = biological target: Luciferin 4-monooxygenase (Photinus pyralis) (UniProt P08659); experiment: inhibition of purified Photinus pyralis luciferase – biochemical, luminescence, purified enzyme, 2006 set, primary screen (AID 1141); conditions: purified firefly luciferase, SteadyGlo luminescence, 30 min; higher = more signal, called active from +8 up or from −8 down;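 also: cell-free assay with purified firefly luciferase at 100 ng per well in PBS; test concentration not given here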
Sequence of Luciferin 4-monooxygenase (Photinus pyralis) (P08659 whole entry, looked up): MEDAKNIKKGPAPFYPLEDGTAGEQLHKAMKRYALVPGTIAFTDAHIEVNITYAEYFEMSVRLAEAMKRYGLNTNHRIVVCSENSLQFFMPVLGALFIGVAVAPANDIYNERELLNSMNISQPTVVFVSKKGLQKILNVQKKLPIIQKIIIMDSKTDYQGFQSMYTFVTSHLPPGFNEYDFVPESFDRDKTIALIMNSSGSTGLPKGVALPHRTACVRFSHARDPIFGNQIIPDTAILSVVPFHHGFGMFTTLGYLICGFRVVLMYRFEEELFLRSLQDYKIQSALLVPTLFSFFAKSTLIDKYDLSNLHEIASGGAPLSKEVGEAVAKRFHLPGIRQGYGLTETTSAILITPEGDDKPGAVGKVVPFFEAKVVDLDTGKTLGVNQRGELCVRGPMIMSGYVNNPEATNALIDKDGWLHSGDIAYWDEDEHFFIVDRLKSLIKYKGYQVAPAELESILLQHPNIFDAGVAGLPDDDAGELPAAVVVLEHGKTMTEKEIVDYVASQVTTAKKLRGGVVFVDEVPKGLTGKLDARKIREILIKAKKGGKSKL

[10] = tested on: Wnt5a (protein binding on small-molecule microarray); experiment: small molecules binding Wnt5a protein – biophysical, small-molecule microarray, 635/667 nm fluorescence, primary screen (AID 1142); conditions: 635 nm fluorescence, higher = more signal;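 also: fluorescence read at 667 nm with signal to noise per printed feature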
[11] = ATP-based viability of Huh7 replicon cells – cell-based, CellTiter-Glo luminescence, basal, 48 h, cytotoxicity control for HCV replication inhibitor project, primary screen (AID 1143); conditions: higher = more signal, called active from +8 up or from −8 down;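 also: Huh7 hepatoma cells carrying a hepatitis C replication reporter with no stimulus; test concentration not given here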
[12] = Pseudomonas biofilm growth suppression – PAO1 strain, BacTiter-Glo luminescence, LB-PBS, primary screen (AID 1144); conditions: P. aeruginosa PAO1 biofilm, 12 h, higher = more signal
[13] = basal CRE-LacZ reporter activity in PC12 – cell-based, unstimulated, primary screen (AID 1145); conditions: no forskolin, luminescence, 4.5 h, higher = more signal, called active from +8 up or from −8 down
[14] = forskolin-driven CRE-LacZ activity in PC12 – cell-based, CRE-LacZ reporter, forskolin-stimulated, primary screen (AID 1146); conditions: luminescence, 4.5 h, higher = more signal, called active from +8 up or from −8 down;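 also: PC12 cells with 6xCRE LacZ reporter stimulated by forskolin 10 µM; beta-galactosidase reporter signal reflecting CREB driven transcription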
[15] = biological target: Streptavidin (Streptomyces avidinii) (UniProt P22629); experiment: compounds binding control protein streptavidin – biophysical, small-molecule microarray, 635/667 nm fluorescence, artefact control for SMM compound annotation, primary screen (AID 1147); conditions: higher = more signal;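 also: signal reflects streptavidin binding to arrayed compounds as a control protein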
Sequence of Streptavidin (Streptomyces avidinii) (P22629 whole entry, looked up): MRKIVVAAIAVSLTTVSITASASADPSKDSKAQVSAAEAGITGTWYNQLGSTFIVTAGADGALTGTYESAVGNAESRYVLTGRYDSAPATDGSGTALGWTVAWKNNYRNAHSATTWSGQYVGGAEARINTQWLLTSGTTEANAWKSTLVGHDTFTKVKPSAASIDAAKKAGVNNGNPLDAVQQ

[16] = probe aInhba binding on compound microarray – biochemical, small-molecule microarray, 635/667 nm fluorescence, primary screen (AID 1148); conditions: higher = more signal;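 also: score merges 667nm spot fluorescence with signal-to-noise for antibody binding to printed compounds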
Torsin-1A (Homo sapiens) [17] = biological target: Torsin-1A (Homo sapiens) (UniProt O14656); experiment: TOR1A wild-type binding on microarray – cell lysate, small-molecule microarray, lysate, 635/667 nm, primary screen (AID 1149); conditions: COS7 hTOR1A-WT lysate, 635 nm fluorescence, higher = more signal
Sequence of Torsin-1A (Homo sapiens) (O14656 whole entry, looked up): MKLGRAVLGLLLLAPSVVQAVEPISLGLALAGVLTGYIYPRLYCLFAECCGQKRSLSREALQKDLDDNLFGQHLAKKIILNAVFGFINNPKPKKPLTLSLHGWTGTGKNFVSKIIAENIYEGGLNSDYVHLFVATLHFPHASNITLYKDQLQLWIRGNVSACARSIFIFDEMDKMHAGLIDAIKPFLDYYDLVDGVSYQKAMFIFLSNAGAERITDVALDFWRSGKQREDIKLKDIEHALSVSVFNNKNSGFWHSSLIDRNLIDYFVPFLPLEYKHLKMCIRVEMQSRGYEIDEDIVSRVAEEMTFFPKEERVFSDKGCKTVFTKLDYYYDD

Torsin-1A (Homo sapiens) [18] = biological target: Torsin-1A (Homo sapiens) (UniProt O14656); experiment: torsin A mutant lysate binding on microarrays – cell lysate, small-molecule microarray, COS7 lysate, 635/667 nm fluorescence, primary screen (AID 1150); conditions: COS7 hTOR1A mutant lysate, 635 nm fluorescence, higher = more signal;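 also: score pools 667 nm emission and signal to noise measuring lysate protein binding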
[19] = tested on: Sonic hedgehog protein (Shh); experiment: Sonic hedgehog microarray binding compounds – biochemical, small-molecule microarray, 635/667 nm fluorescence, primary screen (AID 1151); conditions: 635 nm fluorescence, higher = more signal;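 also: Shh protein binding to compounds spotted on small-molecule microarray slides; score combines spot fluorescence intensity with signal-to-noise across triplicate slides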

| SMILES | composite z-score [1] | composite z-score [2] | composite z-score [3] | composite z-score [4] | composite z-score [5] | composite z-score [6] | z-score [7] | composite z-score (Lefty1) | composite z-score [8] | z-score [9] | composite z-score [10] | z-score [11] | z-score [12] | z-score [13] | z-score [14] | composite z-score [15] | composite z-score [16] | composite z-score (Torsin-1A (Homo sapiens) [17]) | composite z-score (Torsin-1A (Homo sapiens) [18]) | composite z-score [19] |
| --- | --- | --- | --- | --- | --- | --- | --- | --- | --- | --- | --- | --- | --- | --- | --- | --- | --- | --- | --- | --- |
| COc1ccc(COC(=O)NN=C2C[C@@H](O)[C@@H](O)[C@@H]3[C@@H]4C(=O)N(C5CCCCC5)C(=O)[C@@H]4CC[C@@H]23)cc1 | 0.123 | -0.0517 | 0.0581 | 0.0695 | -0.148 | -0.373 | 0.847 | -0.371 | 0.401 | 0.0242 (inactive) | 0.0311 | -0.252 (inactive) | 0.755 (inactive) | 2.32 (inactive) | 0.0868 (inactive) | 0.576 | -0.0774 | -0.367 | 0.223 | -0.791 |
| C=CC[C@@H]1C=C[C@H](ON=CC[C@@H]2C=C[C@H](OC(C)=O)[C@@H](COC(C)=O)O2)[C@@H](CO)O1 | 1.37 | 0.915 | -0.0825 | 0.991 | 0.538 | 0.945 | -0.0536 | 0.918 | 0.566 | 0.328 (inactive) | 0.521 | 0.0101 (inactive) | -0.325 (inactive) | -1.21 (inactive) | -0.66 (inactive) | 1.54 | 0.113 | -0.161 | 0.259 | 0.925 |
| CCOC(=O)[C@H](Cc1ccccc1)NC(=O)CCC1CC(OC(=O)NCCc2ccc(F)cc2)CC2(CCCC(COC(=O)NCCC(C)C)O2)O1 (stereo not given in full) | 1.05 | 1.12 | 0.156 | 0.871 | 0.967 | 1.02 | 0.833 | 0.743 | 0.381 | 0.553 (inactive) | 0.446 | 0.0118 (inactive) | -0.275 (inactive) | 1.09 (inactive) | 0.956 (inactive) | 0.496 | -0.183 | 0.0817 | 0.34 | 1.68 |
| Cc1ccc(C(C)C)n1C(=O)OC(C)(C)C | -0.165 | 0.474 | 0.691 | -0.115 | 0.54 | 0.29 | 1.99 | 0.494 | 0.188 | -1.7 (inactive) | 0.211 | -0.841 (inactive) | -1.5 (inactive) | -0.708 (inactive) | 0.686 (inactive) | 0.963 | -0.176 | 0.356 | 0.196 | 0.675 |
| CC(=O)OC[C@H]1O[C@H](CC=NOC(C)CN2CCCCc3nc(C)c(C)cc32)C=C[C@@H]1OC(C)=O (stereo not given in full) | 0.544 | 0.819 | 0.0336 | 0.495 | 1.23 | 0.773 | -0.683 | 1.55 | 0.73 | 1.46 (inactive) | 0.696 | -0.402 (inactive) | 0.725 (inactive) | -0.157 (inactive) | 0.278 (inactive) | 1.87 | -0.137 | 3.43 | 2.9 | 1.48 |
| CC(C)(C)N1C(=O)[C@H]2[C@H]3[C@H](O)[C@H](O)CC(=NNC(=O)OCc4ccccc4)[C@H]3CC[C@H]2C1=O | 0.758 | 0.848 | 0.0507 | 1.03 | 0.963 | 0.491 | -1.08 | 1.43 | 0.525 | 0.944 (inactive) | 0.0281 | -3.97 (inactive) | -0.497 (inactive) | 1.34 (inactive) | 0.549 (inactive) | -0.107 | 0.125 | 0.436 | 0.591 | 0.897 |
| Cc1ccc(S(=O)(=O)N[C@@H]2COC(=O)CC=C[C@@H](C)[C@H](NS(=O)(=O)c3ccc(C)cc3)COC(=O)[C@H](C)NC(=O)CC=C[C@H]2C)cc1 | -0.563 | -0.676 | -0.1 | -0.111 | 0.72 | 0.499 | 0.73 | 0.61 | 0.0658 | -0.743 (inactive) | -0.0175 | 0.218 (inactive) | -0.88 (inactive) | -0.38 (inactive) | -0.863 (inactive) | -0.508 | -0.121 | -0.0787 | 0.0835 | 0.427 |
| Cc1cc(C)c(-c2cc([C@H](C)ON=C[C@@H](C)[C@H](OCc3ccccc3)C(C)C)on2)c(C)c1 | -0.781 | -1.04 | 0.0063 | -1.82 | -0.158 | 0.133 | 1.18 | 0.116 | 0.528 | 0.82 (inactive) | -0.18 | -0.295 (inactive) | 1.45 (inactive) | 0.0944 (inactive) | -0.549 (inactive) | 0.0366 | -0.242 | -0.477 | -0.273 | -0.16 |
| CCN1C(=O)[C@H]2[C@H]3[C@H](O)[C@H](O)CC(=NO[C@H](C)c4cn([C@@H]5COC[C@H]5O)nn4)[C@@H]3CC[C@H]2C1=O | -1.33 | -0.0712 | 0.339 | 0.178 | -0.537 | 0.092 | -0.444 | 0.371 | -0.215 | 0.846 (inactive) | 0.0122 | 0.654 (inactive) | -0.332 (inactive) | 0.0013 (inactive) | 0.446 (inactive) | 0.079 | -0.0468 | 0.174 | 0.0806 | 0.0707 |
| CCOC(=O)CCN1C(=O)[C@H]2[C@H]3[C@H](O)[C@H](O)CC(=NNC(=O)OCC)[C@H]3CC[C@H]2C1=O | 0.307 | -0.113 | 0.276 | -1.05 | 0.799 | 0.406 | -0.918 | 1.01 | -0.656 | 0.303 (inactive) | -0.034 | -1.63 (inactive) | 1.25 (inactive) | -0.202 (inactive) | 0.531 (inactive) | -0.58 | -0.24 | 0.0668 | 0.204 | 1.1 |
